This is an account of results in PubChem BioAssay (EPA / NIEHS).

The nature of test [1]: TOX21_p53_BLA_p2_viability: Viability Assessment in the Tox21 HCT-116 p53 Agonism Beta-lactamase Assay, Phase 2 (AID 2283591).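 Further: compound exposure lasted 16 h at 37 °C; actives lower the ATP signal meaning cytotoxicity.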 The method, boiled down:
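HCT116 p53-bla cells, 4000/well, dosed after 5 h plating (217-fold dilution of DMSO stocks) and incubated 16 h at 37C. Viability taken as cellular ATP by CellTiter-Glo luminescence after 30 min RT; signal loss marks cytotoxicity.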

For test [2], the target named is Cellular tumor antigen p53 (Homo sapiens) (UniProt P04637). Description: TOX21_p53_BLA_p2_ratio: Tox21 HCT-116 p53 Agonism Beta-lactamase Assay, Ratio, Phase 2 (AID 2283592). The method, boiled down: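 In this cell-based reporter format, HCT116 cells were dosed with chemicals delivered from DMSO by 217-fold dilution and incubated 16 h at 37C. Emission at 460 and 530 nm after 2 h CCF4-AM loading provided the ratio, fitted upward versus DMSO.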

Test [3] in a line: TOX21_p53_BLA_p3_viability: Viability Assessment in the Tox21 HCT-116 p53 Agonism Beta-lactamase Assay, Phase 3 (AID 2283593).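 Further: cells exposed to compound for 16 h before reading.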 The essentials:
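HCT116 cells, 4000/well, dosed 5 h after plating by pin transfer (217-fold dilution from DMSO stock) and incubated 16 h at 37C, 5% CO2. Viability read as ATP luminescence with CellTiter-Glo after 30 min at room temperature.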

Test [4] has as its target Cellular tumor antigen p53 (Homo sapiens) (UniProt P04637). Put plainly: TOX21_p53_BLA_p3_ratio: Tox21 HCT-116 p53 Agonism Beta-lactamase Assay, Ratio, Phase 3 (AID 2283596). The method, boiled down: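 HCT116 p53-bla cells (4000/well) given compound in DMSO (217-fold dilution) after 5 h, incubated 16 h at 37C. CCF4-AM substrate 2 h at room temperature; 460/530 nm emission ratio, gain fitted against DMSO.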

Test [5] in a line: TOX21_p53_BLA_p4_viability: Viability Assessment in the Tox21 HCT-116 p53 Agonism Beta-lactamase Assay, Phase 4 (AID 2283597).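 Further: hits lower the luminescence signal meaning cytotoxicity.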 The essentials: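 We seeded HCT116 p53 reporter cells at 4000/well and waited 5 h. We then added compounds in DMSO at a 217-fold dilution and incubated for 16 h. Viability was read as CellTiter-Glo luminescence after 30 min at RT.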
A short description of test [6]: TOX21_p53_BLA_p5_viability: Viability Assessment in the Tox21 HCT-116 p53 Agonism Beta-lactamase Assay, Phase 5 (AID 2283600). The essentials:
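Compounds, pinned from DMSO at 217-fold dilution, were left on the cells for 16 h. The viability endpoint was ATP content measured by CellTiter-Glo luminescence, where falling signal reflects cytotoxicity.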

The target in test [7] is Cellular tumor antigen p53 (Homo sapiens) (UniProt P04637). Put plainly: TOX21_p53_BLA_p4_ratio: Tox21 HCT-116 p53 Agonism Beta-lactamase Assay, Ratio, Phase 4 (AID 2283601). The essentials:
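HCT-116 p53 beta-lactamase reporter cells (4000/well) preincubated 5 h, then compound (217-fold dilution of DMSO stock) for 16 h at 37C. CCF4-AM substrate added 2 h at room temperature; 460/530 nm emission ratio fitted upward versus DMSO.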

Test [8] is described as follows: CCTE_Harrill_HTTr_Viability_MCF7: CCTE's 6-hour Cell Viability Assessment for the High-Throughput Transcriptomics (HTTr) Platform, in MCF-7 cells cultured in DMEM + 10% fetal bovine serum, Harrill Lab (AID 2284010; active means hit-call score of the fitted dose curve at least 0.9, where 1 is the maximum; inactive means score below 0.9). The essentials:
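Membrane integrity was scored by high-content imaging of propidium iodide dye exclusion after a 6 h exposure across an eight-point dilution series. Data were fitted bidirectionally relative to DMSO as negative control and baseline.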

Test [9] is described as follows: CCTE_Harrill_HTTr_Apoptosis_MCF7: CCTE's 6-hour Apoptosis Assessment for the High-Throughput Transcriptomics (HTTr) Platform, in MCF-7 cells cultured in DMEM + 10% fetal bovine serum, Harrill Lab (AID 2284011; active means hit-call score of the fitted dose curve at least 0.9, where 1 is the maximum; inactive means score below 0.9). The method, boiled down:
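Read-out: CellEvent Caspase 3/7 Green signal by high content imaging, gain-of-signal indicating apoptosis. MCF-7 cells, DMEM + 10% FBS, eight-point dilution series, 6 h exposure. Curves fitted bidirectionally relative to DMSO negative control.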

The nature of test [10]: CCTE_Harrill_HTTr_CellCount_MCF7: CCTE's Cell Proliferation Assessment for the High-Throughput Transcriptomics (HTTr) Platform, Harrill Lab (AID 2284012).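 Further: cells exposed to compound for six hours; intended direction is loss of nuclei count meaning fewer cells.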 The essentials:
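MCF-7 cells were exposed for 6 h to an eight-point dilution series; Hoechst-labeled nuclei were counted by high content imaging. Curves were fitted bidirectionally against DMSO as negative control and baseline, with signal loss indicating reduced cell count.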

Test [11] addresses Thyroid hormone receptor alpha (Rattus norvegicus) + Thyroid hormone receptor beta (Rattus norvegicus) (UniProt P18113+P63059). Description: TOX21_TR_LUC_GH3_Agonist_Followup: Tox21 GH3 Thyroid Hormone Receptor Agonism Luciferase Follow-Up Assay (AID 2283939). The method, boiled down:
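Rat GH3 cells (1,500/well) in serum-free assay medium, treated with 15-point series, 92 uM to 5 nM final, for 24 h at 37C. Luciferase via ONE-Glo luminescence; gain of signal fitted against DMSO, T3 positive control.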

For test [12], the target named is THRA (gene 7067) (UniProt P10827). Description: TOX21_TRA_COA_Agonist_Followup_ratio: Tox21 Thyroid Hormone Receptor alpha Agonism through Coactivator Recruitment Follow-Up Assay, Ratio (AID 2283948; active means hit-call score of the fitted dose curve at least 0.9, where 1 is the maximum; inactive means score below 0.9). The method, boiled down:
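GST-TRa LBD 2.5 nM + 0.10% BSA + cpd; add fluorescein-SRC-2 200 nM, Tb-anti-GST 2 nM. TR-FRET ex 340, em 520/495 ratio. Norm: DMSO 0%, T3 100%; gain-of-signal fit.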

The target in test [13] is THRB (gene 7068) (UniProt P10828). Description: TOX21_TRB_BLA_Agonist_Followup_ratio: Tox21 Thyroid Hormone Receptor beta Agonism Beta-lactamase (BLA) Follow-Up Assay, Ratio (AID 2283954). The essentials: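 Human TRβ LBD–GAL4 DBD fusion in GeneBLAzer UAS-bla HEK293T cells; 11 concentrations in triplicate, 18 h at 37°C/5% CO2, T3 as agonist control. CCF4-AM substrate 2 h at room temperature; 460:530 nm ratio fitted for gain of signal versus DMSO.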

Test [14] has the same target. Put plainly: TOX21_TRB_COA_Agonist_Followup_ratio: Tox21 Thyroid Hormone Receptor beta Agonism through Coactivator Recruitment Follow-Up Assay, Ratio (AID 2283963; active means hit-call score of the fitted dose curve at least 0.9, where 1 is the maximum; inactive means score below 0.9). The method, boiled down: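 Signal is the 520/495 nm emission ratio (excitation 340 nm), scaled between DMSO-only wells as 0% and T3 wells as 100%. It reflects fluorescein-labeled SRC-2 peptide recruitment to GST-TRβ ligand-binding domain detected via terbium anti-GST antibody.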

Test [15] deals with Retinoic acid receptor RXR-alpha (Homo sapiens) (UniProt P19793). Put plainly: TOX21_TR_RXR_BLA_Agonist_Followup_ratio: Tox21 Thyroid Hormone Receptor beta Retinoid X Receptor alpha (RXRa) Agonism Beta-lactamase (BLA) Follow-Up Assay, Ratio (AID 2283968). The method, boiled down: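 RXRa-UAS-bla HEK293T cells (GAL4 beta-lactamase reporter) were treated with compounds at 11 concentrations in triplicate for 16 h at 37C/5% CO2, then loaded with CCF4-AM substrate for 2 h at room temperature; activity is the 460:530 nm ratio versus DMSO baseline.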

Test [16] in a line: TOX21_TR_RXR_BLA_Agonist_Followup_viability: Viability Assessment in the Tox21 Thyroid Hormone Receptor beta Retinoid X Receptor alpha (RXRa) Agonism Beta-lactamase (BLA) Follow-Up Assay (AID 2283970). The essentials:
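RXRa-UAS-bla HEK293T cells seeded at 2,500/well in phenol red-free DMEM with 2% charcoal-stripped FBS, exposed to compound 16h at 37C/5% CO2 in qHTS. Viability read by CellTiter-Glo ATP luminescence; bidirectional fitting against DMSO baseline, signal loss indicating cytotoxicity.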

Molecules are shown by their SMILES. Results filed as inconclusive are left out. Activity calls are given as the source filed them. How the source made its calls, unless noted: active means hit-call score of the fitted dose curve at least 0.9, where 1 is the maximum; inconclusive means response in the unintended direction; inactive means score below 0.9.

Chain of Cellular tumor antigen p53 (Homo sapiens) (P04637 whole entry, looked up): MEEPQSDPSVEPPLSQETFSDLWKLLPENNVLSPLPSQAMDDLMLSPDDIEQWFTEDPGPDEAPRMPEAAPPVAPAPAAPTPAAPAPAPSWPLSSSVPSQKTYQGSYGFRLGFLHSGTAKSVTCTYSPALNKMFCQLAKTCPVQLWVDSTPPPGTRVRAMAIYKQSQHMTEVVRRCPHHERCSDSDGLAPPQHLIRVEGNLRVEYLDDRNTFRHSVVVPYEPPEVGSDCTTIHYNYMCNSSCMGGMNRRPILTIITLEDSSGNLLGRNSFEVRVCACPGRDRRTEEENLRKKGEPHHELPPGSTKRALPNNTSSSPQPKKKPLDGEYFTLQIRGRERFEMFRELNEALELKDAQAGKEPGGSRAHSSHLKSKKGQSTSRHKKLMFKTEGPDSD
Chain of THRB (gene 7068) (P10828 whole entry, looked up, the tested form may be a part): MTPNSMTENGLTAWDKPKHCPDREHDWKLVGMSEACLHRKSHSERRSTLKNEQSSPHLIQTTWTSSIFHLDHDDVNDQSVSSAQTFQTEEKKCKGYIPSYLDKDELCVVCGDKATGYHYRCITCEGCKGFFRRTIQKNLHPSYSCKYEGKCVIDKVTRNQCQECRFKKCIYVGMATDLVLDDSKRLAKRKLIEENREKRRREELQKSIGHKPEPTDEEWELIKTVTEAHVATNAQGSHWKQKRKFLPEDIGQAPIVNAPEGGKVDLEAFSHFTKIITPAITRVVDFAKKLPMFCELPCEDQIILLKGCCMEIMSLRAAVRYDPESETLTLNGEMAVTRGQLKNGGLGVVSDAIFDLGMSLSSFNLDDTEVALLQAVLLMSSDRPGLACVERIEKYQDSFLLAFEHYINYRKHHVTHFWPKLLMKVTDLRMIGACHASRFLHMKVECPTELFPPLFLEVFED
Chain of THRA (gene 7067) (P10827 whole entry, looked up, the tested form may be a part): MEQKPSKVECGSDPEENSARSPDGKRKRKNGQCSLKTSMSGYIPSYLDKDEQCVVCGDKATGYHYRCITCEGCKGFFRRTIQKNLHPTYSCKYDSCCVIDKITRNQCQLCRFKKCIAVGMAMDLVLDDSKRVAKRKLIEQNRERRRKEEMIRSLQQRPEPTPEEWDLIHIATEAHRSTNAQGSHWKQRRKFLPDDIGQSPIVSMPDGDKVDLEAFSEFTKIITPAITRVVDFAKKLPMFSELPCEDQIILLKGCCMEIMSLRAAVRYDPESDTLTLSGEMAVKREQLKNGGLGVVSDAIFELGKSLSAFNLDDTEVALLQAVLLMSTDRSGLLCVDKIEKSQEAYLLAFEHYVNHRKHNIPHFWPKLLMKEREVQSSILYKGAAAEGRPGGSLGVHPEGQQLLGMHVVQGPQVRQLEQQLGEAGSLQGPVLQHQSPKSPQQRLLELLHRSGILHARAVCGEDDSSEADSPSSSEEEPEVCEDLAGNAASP
Chain of Thyroid hormone receptor alpha (Rattus norvegicus) + Thyroid hormone receptor beta (Rattus norvegicus) (P63059 whole entry, looked up): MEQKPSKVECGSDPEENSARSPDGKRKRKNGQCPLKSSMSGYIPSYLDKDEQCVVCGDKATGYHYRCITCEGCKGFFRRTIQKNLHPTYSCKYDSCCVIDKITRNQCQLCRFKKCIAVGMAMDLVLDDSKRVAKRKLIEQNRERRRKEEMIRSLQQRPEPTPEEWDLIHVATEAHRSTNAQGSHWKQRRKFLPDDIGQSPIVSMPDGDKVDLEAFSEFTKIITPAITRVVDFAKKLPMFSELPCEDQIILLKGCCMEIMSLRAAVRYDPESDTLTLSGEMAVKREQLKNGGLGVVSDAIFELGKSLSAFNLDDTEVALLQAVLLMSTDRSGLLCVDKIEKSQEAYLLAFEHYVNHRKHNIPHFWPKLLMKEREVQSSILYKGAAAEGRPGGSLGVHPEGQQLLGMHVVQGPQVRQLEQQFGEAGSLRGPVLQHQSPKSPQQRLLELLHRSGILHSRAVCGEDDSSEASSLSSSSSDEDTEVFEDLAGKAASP
Chain of Thyroid hormone receptor alpha (Rattus norvegicus) + Thyroid hormone receptor beta (Rattus norvegicus) (P18113 whole entry, looked up): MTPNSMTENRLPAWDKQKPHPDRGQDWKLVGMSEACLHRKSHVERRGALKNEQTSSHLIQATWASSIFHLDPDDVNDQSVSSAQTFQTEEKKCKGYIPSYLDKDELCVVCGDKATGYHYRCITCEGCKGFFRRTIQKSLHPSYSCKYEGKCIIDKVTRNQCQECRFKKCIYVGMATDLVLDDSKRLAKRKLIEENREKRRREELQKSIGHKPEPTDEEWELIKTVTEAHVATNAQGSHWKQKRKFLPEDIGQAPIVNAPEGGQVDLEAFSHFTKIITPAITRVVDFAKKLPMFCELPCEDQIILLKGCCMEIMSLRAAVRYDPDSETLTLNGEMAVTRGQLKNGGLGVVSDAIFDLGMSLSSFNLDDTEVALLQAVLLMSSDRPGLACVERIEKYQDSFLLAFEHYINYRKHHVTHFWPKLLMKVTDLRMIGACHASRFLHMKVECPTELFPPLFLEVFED
Chain of Retinoic acid receptor RXR-alpha (Homo sapiens) (P19793 whole entry, looked up, the tested form may be a part): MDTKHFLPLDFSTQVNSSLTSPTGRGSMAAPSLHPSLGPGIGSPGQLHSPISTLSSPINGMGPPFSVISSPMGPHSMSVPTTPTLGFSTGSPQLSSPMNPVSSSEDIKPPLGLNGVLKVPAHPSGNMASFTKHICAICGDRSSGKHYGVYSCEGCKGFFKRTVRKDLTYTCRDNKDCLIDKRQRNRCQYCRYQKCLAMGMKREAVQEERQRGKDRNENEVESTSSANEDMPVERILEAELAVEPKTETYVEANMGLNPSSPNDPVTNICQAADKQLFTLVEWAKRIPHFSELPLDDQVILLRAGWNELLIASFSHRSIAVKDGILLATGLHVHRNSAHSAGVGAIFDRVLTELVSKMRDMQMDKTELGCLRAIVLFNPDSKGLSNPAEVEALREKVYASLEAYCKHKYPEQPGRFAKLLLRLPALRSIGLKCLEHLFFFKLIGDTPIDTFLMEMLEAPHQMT

In the case of `Cc1cc(C(C)(C)C)c(O)c(C)c1Cn1c(=O)n(Cc2c(C)cc(C(C)(C)C)c(O)c2C)c(=O)n(Cc2c(C)cc(C(C)(C)C)c(O)c2C)c1=O`, the result in test [1], in test [2], in test [3], in test [5], in [6] and in [7] was inactive. In addition, the half-maximal activity concentration (AC50) in [4] was 56.3 µM (active).

For the molecule `CCCCN(CCCC)CC(O)c1cc(Cl)cc2c1-c1ccc(Cl)cc1/C2=C/c1ccc(Cl)cc1` (centres undefined), the outcome in [1], in test [2], in [3], in [4], in [5] and in [6] was inactive. Also, in [7], the outcome was inactive.

As for `CCc1oc2ccccc2c1C(=O)c1cc(I)c(O)c(I)c1`, the AC50 in test [1] is 23 µM (active); in [2], 7.59 µM (active); in [3], 26.1 µM (active); in [4] it was 20.8 µM (active); in test [5], 11 µM (active); in test [6] it was 24.1 µM (active). Besides, the AC50 in test [7] was 6.73 µM (active).

As for `CC(C(=O)O)c1ccc(-c2ccccc2)c(F)c1` (centres undefined), the call in test [1], in test [2], in test [3], in test [4], in [5] and in [6] was inactive. The result in [7], in test [8], in test [9] and in [10] was inactive.

Consider `CSCC[C@H](NC(=O)[C@H](Cc1ccc(OS(=O)(=O)O)cc1)NC(=O)[C@@H](N)CC(=O)O)C(=O)NCC(=O)N[C@@H](Cc1c[nH]c2ccccc12)C(=O)N[C@@H](CCSC)C(=O)N[C@@H](CC(=O)O)C(=O)N[C@@H](Cc1ccccc1)C(N)=O`, for which the call in test [1], in test [2], in test [3], in test [4], in test [5] and in [6] was inactive. Besides, the result in test [7], in test [11], in test [12], in test [13], in test [14] and in [15] was inactive. Moreover, the molecule was called inactive in [16].

A word on the AC50: it is the concentration giving half of the maximal activity seen.
